High-throughput results from PubChem BioAssay.
Most compounds without a hit are left out; they make up all but 2.6% or so of the library.
ABHD5 PLIN5 PPI: ABHD5-PLIN5 interaction inhibitors, primary screen, cell lysate, split luciferase complementation, luminescence. Perilipin-5 (Homo sapiens) + 1-acylglycerol-3-phosphate O-acyltransferase ABHD5 (Homo …. Split G. princeps luciferase complementation, 4 h. inhibition, % at 4 µM. 0.78% of 360,000 active;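 active = inhibition above the mean inhibition across every tested compound plus 3 SD, cut at about 22% in these data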;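 also: 0% = DMSO only wells and the 100% control is not disclosed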
Granule exo inh: LAMP-1 surface exposure blockers, TALL-104 cells – cell-based, flow cytometry, MLPCN library, primary screen. TALL-104 LAMP-1 surface exposure; cells stimulated with thapsigargin and PMA. inhibition, % at 10 µM. 0.66% of 360,000 active;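 active = inhibition above about 55%, limit read from the data; inconclusive = no clear call, values can overlap the other calls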
Rce1 inh: yeast Rce1p protease inhibitors, primary screen, biochemical, fluorescence, cell-free homogeneous; yeast membranes, quenched prenylated peptide cleavage fluorescence; 0.27% of 290,000 active; calls only; AID 2563, 2010;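 active = fall in fluorescence gain of 50% or more versus controls, with final raw signal at or below 3038400; inconclusive = same 50% fall but final raw signal above 3038400; inactive = fall in fluorescence gain under 50%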;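 also: plate controls were neutral control wells for no effect and wells lacking membranes for full effect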
M18AAP inhibitor: PfM18AAP inhibitors, malaria aminopeptidase, primary screen, biochemical, QFRET, recombinant enzyme | H-Glu-NHMec fluorogenic cleavage | AID 1822, 2009 | 1.2% of 290,000 active | M18 aspartyl aminopeptidase (Plasmodium falciparum 3D7) | inhibition, % at 7.35 µM;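 active = inhibition above the campaign mean inhibition over all tested compounds plus 3 SD, cut at about 28% in these data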;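 also: 0% = plate median of test compound wells and 100% = 2 mM ZnCl2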
Platelet DG rel: inhibitors of platelet dense granule secretion, primary screen, cell-based, MLPCN, human platelets; human platelet-rich plasma, SFLLRN dense granule ATP release, luminescence; inhibition, %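 (compounds screened at 7.5 µM in platelet-rich plasma)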; 0.22% of 300,000 active;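 active = mean replicate score, as percent of positive control, at or above 50; inconclusive = mean below 50 but at least one replicate at or above 50; inactive = mean and every replicate below 50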
ABHD5 PLIN5 conf: ABHD5-PLIN5 interaction inhibitors, confirmation, biochemical, luminescence; inhibition, % at 4 µM; 67% of 2,200 active; AID 651612, 2012; shares compounds with ABHD5 PLIN5 PPI; in the data active = inhibition above about 23%;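 also: 0% = DMSO vehicle wells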
HNF4 split-luc: HNF4 dimerization inhibitors, counter-screen for ABHD5-PLIN5 interaction inhibitor project, biochemical, split-luciferase complementation, luminescence | shares compounds with ABHD5 PLIN5 PPI | inhibition, % at 4 µM | 77% of 2,200 active | AID 651674, 2012;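 active = mean inhibition across replicate wells exceeding the computed hit threshold, cut at about 13% in these data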;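 also: light from luciferase halves that rejoin when HNF4 fusion proteins dimerize; 0% = DMSO only wells and the 100% control is not given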
Target sequence (P41235 whole entry, looked up, the tested form may be a part): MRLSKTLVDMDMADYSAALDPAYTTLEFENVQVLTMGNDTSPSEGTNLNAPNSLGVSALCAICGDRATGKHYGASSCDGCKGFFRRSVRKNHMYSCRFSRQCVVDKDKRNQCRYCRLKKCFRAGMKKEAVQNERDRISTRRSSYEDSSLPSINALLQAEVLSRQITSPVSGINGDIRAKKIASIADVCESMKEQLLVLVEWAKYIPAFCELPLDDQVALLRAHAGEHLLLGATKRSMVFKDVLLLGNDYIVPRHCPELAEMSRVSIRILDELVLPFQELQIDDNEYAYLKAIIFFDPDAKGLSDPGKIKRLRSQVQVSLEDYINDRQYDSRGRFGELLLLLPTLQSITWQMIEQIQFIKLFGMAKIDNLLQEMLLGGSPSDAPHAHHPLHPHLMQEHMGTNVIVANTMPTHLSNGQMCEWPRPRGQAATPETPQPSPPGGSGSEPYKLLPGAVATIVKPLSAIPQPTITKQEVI
* hit, by the source's call; i = inactive; ? = inconclusive; . = not tested or not shown; ! = not active in a repeat.

SMILES	ABHD5 PLIN5 PPI	Granule exo inh	Rce1 inh	M18AAP inhibitor	Platelet DG rel	ABHD5 PLIN5 conf	HNF4 split-luc
Cc1ccc(C(=O)N(CCCN(C)C)c2nc3ccc(Cl)cc3s2)cc1C	28*	30	i	-11	8	22	12
Cc1ccc(S(=O)(=O)NNC(=O)c2cc(C)c(C)cc2N)cc1	-13	-3	.	.	.	.	.
CCOC(=O)Nc1ccc2c(c1)N(C(=O)CCN1CCOCC1)c1ccccc1S2=O (stereo not given)	27*	0	i	-39	16	6	42*
O=C(O)/C=C/c1ccc([N+](=O)[O-])o1	2	5	.	5	-4	.	.
CCC(C)NC(=O)Cn1cccc1C(=O)c1ccccc1 (stereo not given)	4	-2	i	6	1	.	.
O=C(NCc1ccco1)c1nn2c(C(F)(F)F)cc(-c3cccs3)nc2c1Br	26*	-1	i	10	?	34*	62*
COCCN(CC(=O)NC1CCCCC1)C(=O)/C=C/C(=O)c1ccc(OC)cc1O	62*	44	i	-3	37	102*	106*
CC(=O)Oc1c(Cl)c(N2CCOCC2)c(OC(C)=O)c2ccccc12	36*	0	i	17	12	79*	8
CNc1nc(N)c([N+](=O)[O-])c(Nc2cccc(Cl)c2)n1	0	-11	i	-3	0	.	.
O=C1Nc2ccc(Cl)cc2/C1=C/C1CC=CCC1 (stereo not given)	30*	11	i	4	15	55*	39*
COc1cc(/C=C2/CC/C(=C/c3ccc(O)c(OC)c3)C2=O)ccc1O	24*	86*	i	9	0	26*	32*
Cc1cc(Oc2ccc(=O)n(C)n2)nc(Oc2ccc(=O)[nH]n2)n1	-4	2	i	2	-6	.	.
O=C1/C(=C\c2ccc(Cl)cc2)CCC1CNc1ccc(Cl)cc1 (stereo not given)	37*	10	.	.	.	60*	80*
Nc1nc(NC(=O)/C=C\C(=O)O)nn1-c1ccccc1	0	-1	i	-1	0	.	.
COc1ccc(/C=C2/CCC(CN3CCOCC3)C2=O)cc1 (stereo not given)	69*	-4	.	.	.	100*	107*
CCOc1ccc(Cc2nn[nH]n2)cc1	2	0	i	6	-7	.	.
C=C[C@]1(C)C[C@@H](OC(=O)CSCCN(CC)CC)[C@]2(C)C(C)CC[C@]3(CCC(=O)[C@H]32)[C@@H](C)[C@@H]1O (stereo not given in full)	23*!	6	i	.	1	33*	1
Cc1cccc(C(=O)N2CCCCCC2)c1[N+](=O)[O-]	74*	4	i	-7	1	3	3
Cc1[nH]c(C)c(C(=O)/C=C/c2ccc([N+](=O)[O-])cc2)c1C	25*	50	i	10	5	39*	44*
COc1ccc(-n2nc(C(=O)NCC(=O)NC(C)C)c3ccccc3c2=O)cc1	-9	-4	i	3	4	.	.
CN(C)/N=C/C=C1\CCC/C(=C/c2cccs2)C1=O	30*	9	i	18	6	25*	29*
CC1=CC(=O)C(Sc2ccc(C)cc2)=CC1=O	62*	-3	.	.	.	60*	97*
COc1cccc(C2=NC(C)(C)NC(c3ccccc3O)C2)c1 (stereo not given)	57*	-1	i	12	.	73*	72*
OC(COc1ccccc1Cl)CN1CCN(CC(O)COc2ccccc2Cl)CC1 (stereo not given)	12	2	i	-10	1	.	.
CC1(C)CC2CC(C)(CN2C(=O)Cc2ccccc2)C1 (stereo not given)	4	-1	.	-2	6	.	.
SMILES	ABHD5 PLIN5 PPI	Granule exo inh	Rce1 inh	M18AAP inhibitor	Platelet DG rel	ABHD5 PLIN5 conf	HNF4 split-luc
CCOC(CN=c1nc(N(C)C)ss1)OCC	81*	12	.	.	.	78*	101*
COc1cccc(CNC(=O)c2ccc(COc3ccccc3)cc2)c1	6	7	i	0	-2	.	.
CC1CCCC2(C1)NC(=S)N(c1ccccc1)N2 (stereo not given)	2	0	i	6	4	.	.
CC(C)(C)NC(=O)C(c1ccccc1)n1c(=O)c(-c2ccco2)nc2ccccc21 (stereo not given)	75*	1	.	.	.	77*	26*
O=C1NC(=S)S/C1=C/c1ccc(N2CCOCC2)o1	44*	0	i	24	-1	42*	106*
COc1cc(/C=C/C=C2/CC/C(=C/C=C/c3ccc(O)c(OC)c3)C2=O)ccc1O	26*	26	.	.	.	62*	68*
COc1ccc(C(=O)C(CN2CCOCC2)c2ccccc2)cc1F (stereo not given)	24*	2	i	-5	2	9	63*
CC(=O)N1CCC2(CC1)CC(=O)c1cc(Cl)ccc1O2	3	0	i	.	-5	.	.
COc1cccc(CNc2nc3cc(-c4ccc(C(=O)N5CCN(C)CC5)cc4)sc3c(=O)n2C)c1	24*	30	.	.	.	6	11
Cc1ccc2nc(/C(C#N)=C/c3ccccc3C(=O)O)[nH]c2c1	3	-1	i	3	0	.	.
CCOC(=O)CCc1nc2ccccc2[nH]1	0	-2	i	-3	-3	.	.
O=C(O)c1ccc2c(c1)C(=O)N(c1ccc(C(=O)OCC(=O)c3ccccc3)cc1)C2=O	4	2	i	.	-40	.	.
CCOc1ccc(-n2c(SCc3ccc(C#N)cc3)nnc2-c2cccnc2)cc1	5	-1	i	-7	7	.	.
N#CCCn1cc(/C=N/O)c(-c2ccc(F)cc2)n1	1	0	i	1	1	.	.
COc1cc(C(=O)Oc2c(CN3CCOCC3)cc(Cl)c3cccnc23)cc(OC)c1OC	6	7	i	0	0	.	.
O=C(C=Cc1ccco1)c1cc(Cl)ccc1O	27*	2	.	.	.	53*	34*
CCC(=O)Nc1ccc2c(c1)OCCO2	-4	1	i	4	0	.	.
COc1ccc(S(=O)(=O)N2CCCC2C(=O)Nc2ccc(C)cc2)cc1 (stereo not given)	1	-2	i	-6	7	.	.
